TRHR PAM = allosteric enhancers of human TRH receptor. actives 0.66% (n = 360,000). P34981. enhancement, % at 2 µM. TRHR cells, fluo-8 calcium fluorescence, EC20 TRH enhancement. AID 493056; in the data active means enhancement above about 30%; further: 0% is about no effect
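Enhancer read-out: after compound pinning and an initial kinetic agonist-mode read, an EC20 of TRH (10 nM final) was injected and fluo-8 calcium signal (Ex 480/Em 530) followed at 1 s/cycle for 100 cycles in TRHR-expressing cells.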
TRHR agonist = agonists of human TRH receptor | P34981 | TRHR cells, calcium flux fluo-8, FDSS agonist mode | activation, % at 2 µM | actives 0.18% (n = 360,000) | AID 493084; in the data active means activation above about 30%; further: 0% is about no effect
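TRHR-expressing cells loaded with fluo-8 calcium dye; 23 nL library compound pin-transferred, kinetic FDSS fluorescence (Ex 480/Em 530) recorded about 180 s for agonist-induced calcium release, before a 10 nM TRH EC20 addition for potentiator mode.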
TRPML1 agonist = activates the human TRPML1 channel; activation, % (concentration not given with the values); TRPML1-expressing cells, Ca2+ dye fluorescence, FDSS; Q9GZU1; actives 0.12% (n = 410,000); in the data active means activation above about 50%; further: 0% is about no effect
Target sequence (Q9GZU1 whole entry, looked up): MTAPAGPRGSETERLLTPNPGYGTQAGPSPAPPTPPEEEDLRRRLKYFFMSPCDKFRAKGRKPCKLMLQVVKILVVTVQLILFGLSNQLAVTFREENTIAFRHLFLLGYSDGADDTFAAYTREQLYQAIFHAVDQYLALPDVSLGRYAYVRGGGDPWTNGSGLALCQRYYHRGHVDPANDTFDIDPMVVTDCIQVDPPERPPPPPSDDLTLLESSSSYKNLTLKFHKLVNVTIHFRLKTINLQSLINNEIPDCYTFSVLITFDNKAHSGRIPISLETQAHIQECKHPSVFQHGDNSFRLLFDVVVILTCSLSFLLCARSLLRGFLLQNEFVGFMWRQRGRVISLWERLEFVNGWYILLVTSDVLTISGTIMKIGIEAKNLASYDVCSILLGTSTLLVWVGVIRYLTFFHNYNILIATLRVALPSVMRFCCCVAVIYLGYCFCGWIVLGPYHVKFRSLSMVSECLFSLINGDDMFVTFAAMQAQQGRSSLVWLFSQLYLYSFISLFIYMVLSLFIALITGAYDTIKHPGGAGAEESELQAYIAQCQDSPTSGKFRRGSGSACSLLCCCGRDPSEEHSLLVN
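Calcium fluorescence on an FDSS kinetic reader gave the read-out. Tet-induced TRPML1-DL cells were plated overnight, dye-loaded (Ca8 with quencher, 45-90 min, room temperature, dark), then read 110 s after compound addition, and again 110 s after 4uM final 54-4 (EC80).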
TRPML1 inh = human mucolipin-1 channel inhibition; TRPML1-inducible cells, Ca2+ dye fluorescence, FDSS; stronger effect = lower value; inhibition of EC80 agonist-evoked calcium signal; Q9GZU1; actives 0.02% (n = 390,000); activity change, negative = inhibition, % (test concentration not listed); AID 624415; in the data active means activity change below about -50%;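 further: stimulus is agonist 54-4 at its EC80 concentration; on the % scale 0 is the no-effect control and ±100 the full control effect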
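Tet-induced TRPML1-DL cells loaded with Ca8 no-wash calcium dye were read kinetically on FDSS. Compound addition was followed by EC80 agonist 54-4 (4 uM final); inhibition was read over 110 s.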
* marks the source's active call; other numbers are inactive results; . = no result given. In the library only some 0.81% were active in any assay of this set; here they are far more common.

SMILES | TRHR PAM | TRHR agonist | TRPML1 agonist | TRPML1 inh
N#CC1=C(N)OC2=C(CN(Cc3ccccc3)C/C2=C\c2cccnc2)C1c1cccnc1 (stereo not given) | 1 | 1 | -1 | 17
Cc1ccc(C(=O)N2CCCCC2C(=O)O)o1 (stereo not given) | -3 | 0 | -1 | 5
COC(=O)[C@H](C)NS(=O)(=O)C1CC1 | . | . | -1 | .
O=C(Nc1ccc(Nc2ccccc2)cc1)c1ccc(Cl)cc1[N+](=O)[O-] | . | . | 1 | -8
COc1ccc([C@@H]2CC(=O)c3c(O)cc(O)cc3O2)cc1O | -1 | 0 | -1 | -4
O=C(NC1=NCCS1)c1cccc(S(=O)(=O)N2CCc3ccccc32)c1 | -10 | 0 | 1 | 0
CC(C)N1CCN(Cc2cccn2-c2nccs2)CC1CCO (stereo not given) | 36* | 2 | 0 | 7
O=S(=O)(c1ccc(F)cc1)N1CCN(c2nc(-c3cccc(Br)c3)nc3ccccc23)CC1 | -3 | -1 | 0 | 27
Cc1c(Cl)cccc1N1CC(C)(C)C1=O | 1 | -1 | 52* | -17
O=C(OC(C(=O)N1CCOCC1)c1ccccc1)c1c2c(nc3ccccc13)CCCC2 (stereo not given) | . | . | -1 | .
CCCCN(C(=O)c1cccc(C)c1)c1c(N)n(CCC)c(=O)[nH]c1=O | 41* | 0 | 1 | -1
CC(C)c1ccc(OC(=O)c2cccc(S(=O)(=O)N3CCN(C)CC3)c2)cc1 | 15 | -1 | 0 | -4
Cc1ccc2nccnc2c1 | . | . | 0 | .
NC(=O)CSCc1nc2ccccc2s1 | 37* | 2 | 0 | 5
Clc1ccc(-c2csc3ncnc(Sc4nnnn4-c4ccccc4)c23)cc1 | . | . | 0 | .
CC(I)CCC(C)[n+]1cccc(I)c1 (stereo not given) | . | . | 0 | .
COc1ccc(CNc2nc3ccccc3n2C)c(OC)c1 | -5 | -1 | -1 | 0
O=C(c1ccc(Cl)cc1)C1CCCN(Cc2cccn2-c2cccnc2)C1 (stereo not given) | 33* | 0 | 2 | 3
CN1CCN(C2=CC3=CC(=C(C#N)C#N)CCC3CC2)CC1 (stereo not given) | 17 | 315* | 140* | -71*
CCCCCCCCCC[n+]1ccc(/C=C/c2ccc(N(C)C)cc2)c2ccccc21 | . | . | 57* | .
O=C1NCCNC1(c1c[nH]c2ccccc12)C(F)(F)F (stereo not given) | 4 | 0 | 0 | 55
O=C(C[n+]1cccc2cc(Cl)ccc21)c1ccc(Br)cc1 | . | . | 9 | .
Cc1ccccc1NS(=O)(=O)c1ccc2[nH]c(=O)[nH]c2c1 | 30* | 0 | 1 | -3
N#C/C(=C\c1ccc(-c2ccc([N+](=O)[O-])cc2)o1)C(=O)Nc1nc(-c2cccs2)cs1 | -4 | 1 | 0 | -101*
O=C(Nc1nc(Nc2cc(F)cc(F)c2)nc(NC2CCCC2)n1)OCc1ccccc1 | -3 | 1 | . | .
SMILES | TRHR PAM | TRHR agonist | TRPML1 agonist | TRPML1 inh
O=C(NCCCN1CCCC1=O)c1cccc(NS(=O)(=O)c2ccc(Br)cc2)c1 | 33* | 0 | 0 | 6
C[n+]1ccnc2cc(Cl)ccc21 | . | . | 5 | .
COCCn1c(SCC(=O)Nc2sc(C)c(C)c2C#N)nnc1C(C)C | -1 | -1 | -1 | 3
O=C(O)CN1C(=O)/C(=C/c2ccc(-c3cccc(Cl)c3)o2)SC1=S | 32* | 2 | . | .
Clc1ccc(Nc2nc(-c3ccccc3)c3cc(Cl)ccc3n2)cc1 | -4 | 1 | 0 | -16
N#CC1=C(N)OC2=C(CC/C2=C\c2ccc(F)cc2)C1c1ccc(F)cc1 (stereo not given) | 2 | 42* | . | .
COC(=O)/C(N=Nc1c(C)n(C)n(-c2ccccc2)c1=O)=C(\C)O | 33* | 0 | 2 | -9
Cc1cccc(CN2CCN(CC(=O)Nc3c(C)cccc3C)S2(=O)=O)c1 | 0 | 36* | 1 | 2
CCCc1cc(=O)[nH]c(SCC(=O)c2[nH]c(C)c(C(=O)OCC)c2C)n1 | 31* | 0 | 1 | -3
CC(=O)c1ccc(-n2c(C)c(C(C)=O)c3cc(O)ccc32)cc1 | 3 | 0 | 1 | -2
COc1cc(/C=C2\C(=N)N3N=C(S(C)(=O)=O)SC3=NC2=O)ccc1OCCOc1ccccc1C | 35* | 1 | -2 | -5
O=C(Nc1ccccc1Br)c1cnn2c1NC(=C1CC1)C=C2C(F)F | . | . | -1 | .
O=C(CCc1ccc(S(=O)(=O)N2CCOCC2)cc1)OCc1nc2ccccc2s1 | -9 | -1 | 2 | -2
Cc1ccc(CNc2ccc3c(c2)ncn3C)cc1 | -6 | 1 | 0 | -2
